The values that follow come from PubChem BioAssay (Tox21).

“And” between values parts separate entries of the source, which are not always exact repeats. Identical values can stand only once. Where a structure was tested more than once in an assay, its records may differ in their call. The source made the active and inactive calls. A call without a number means that no potency is given here. Calls come from the whole dose curve; as a rule, active = well fitted activation curve with a large enough effect in the repeat runs; inconclusive = weak or mixed curves; inactive = flat fitted curve, though single readings scatter.
Potency is the fitted concentration of half-maximal effect.

A short description of the test: A CellTox Green Cytotoxicity Assay to monitor cytotoxicity in HEK293 cells - 0 hour (AID 1224869). Note: nearly all actives have a fitted effect of over 50% in size. As to conditions: CellTox Green fluorescence; series mostly up to 76.8 µM. Put shortly:
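Seeding of HEK293 cells together with cytotoxicity dye preceded a 5 h incubation at 37 C/5% CO2. Test compounds in DMSO were then added and fluorescence monitored across 40 h.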
Consider `CCOCCOCCO`, for which the Potency entry is “inactive”.
For the compound `C/C=C/C(=O)O`, the Potency result was “inactive”.
On to `O=C(Nc1ccc([N+](=O)[O-])cc1Cl)c1cc(Cl)ccc1O`, for which the Potency result was “inactive”.
On to `COC(=O)CCC(=O)OC`, for which the Potency result is “inactive”.
Turning to `O=CCc1ccccc1`, the Potency entry was “inactive”.
As for `COC(=O)c1ccccc1`, the Potency result is “inactive”.
With `CC(C)OC=O`, the Potency result is “inactive”.
`Nc1ccc(S(=O)(=O)Nc2cnc3ccccc3n2)cc1`: the Potency result was “inactive”.
`O=C(O)c1ccccc1Nc1cccc(C(F)(F)F)c1`: the Potency result was “inactive”.
Regarding `CN(C)CCN(Cc1cccs1)c1ccccn1`, the Potency result was “inactive”.
In the case of `c1cc(N(CC2CO2)CC2CO2)ccc1OCC1CO1` (centres undefined) it was “inactive”; in that of `CCC(C)(O)CCCC(C)C` (centres undefined), “inactive”; in that of `Cc1c(C(N)=O)cc([N+](=O)[O-])cc1[N+](=O)[O-]`, “inactive”.
Regarding `O=C(COc1ccc(Cl)cc1)N1CCN(Cc2ccc3c(c2)OCO3)CC1`, the Potency entry was “inactive”.
`CN(C)c1nc(N(C)C)nc(N(C)C)n1`: the Potency result is “inactive”.
As for `Cc1cccc([N+](=O)[O-])c1C`, the Potency entry was “inactive”.
Consider `CC(C)=CCC/C(C)=C\CO`, for which the Potency result is “inactive”.
In the case of `Cc1ncc[nH]1` it was “inactive”.
On to `O=CCCCC=O`, for which the Potency entry was “inactive”.
`CCCCCCCCCC(=O)OC`: the Potency entry is “inactive”.
As for `CCCc1c(OCCCCc2nn[nH]n2)ccc(C(C)=O)c1O`, the Potency entry is “inactive”.
For `C[Si](C)(C)O[Si](C)(C)C`, the Potency result was “inactive”.
The value for `C=C(C)C1CC=C(C)CC1` (centres undefined) was “inactive”; that for `C#C[C@]1(O)CC[C@H]2[C@@H]3CCC4=Cc5oncc5C[C@]4(C)[C@H]3CC[C@@]21C` was “inactive”.
`Oc1ccc(O)cc1`: the Potency result is “inactive”.
With `COc1ccc(C(=O)CC(=O)c2ccc(C(C)(C)C)cc2)cc1`, the Potency result is “inactive”.
In the case of `CC(C)=CCCC(C)CCO` (centres undefined) it was “inactive”; in that of `c1ccc2c(c1)c1cccc3ccc4cccc2c4c31`, “inactive”; in that of `C[C@]12CCC(=O)C=C1CC[C@@H]1[C@@H]2C(=O)C[C@@]2(C)[C@H]1CC[C@]2(O)C(=O)CO`, “inactive”.
Take `OC1CCCCCCCCCCC1`: the Potency result was “inactive and 43.6 µM (active)”.
Consider `CC(=O)C1(C)CC2=C(CCCC2(C)C)CC1C` (centres undefined), for which the Potency entry was “inactive”.
For `C=CC(C)(CCC=C(C)C)OC(C)=O` (centres undefined), the Potency result is “inactive”.
The value for `NNc1ccc(C(=O)O)cc1` was “inactive”; that for `CC(=O)c1ccccn1` was “inactive”.
As for `COC(C)COC(C)COC(C)CO` (centres undefined), the Potency entry is “inactive”.
In the case of `O=C=Nc1ccc(Cc2ccc(N=C=O)cc2)cc1` it was “inactive”; in that of `COc1ccc(OC)c(C(O)CNC(=O)CN)c1` (centres undefined), “inactive”.
For the compound `O=S(=O)(O)c1ccc(O)cc1`, the Potency entry is “inactive”.
In the case of `CC(=O)CC/C=C(\C)CCC=C(C)C`, the Potency result was “inactive”.
